Screens: PubChem BioAssay, National Center for Advancing Translational Sciences (NCATS)
D1 agonist – agonists of human D1 dopamine receptor; HEK293 T-REx D1 cells, calcium flux, agonist mode; activation, % at 2 µM; actives 1% (n = 360,000); AID 504660; in the data active = activation above about 30%
Target sequence (P21728 whole entry, looked up): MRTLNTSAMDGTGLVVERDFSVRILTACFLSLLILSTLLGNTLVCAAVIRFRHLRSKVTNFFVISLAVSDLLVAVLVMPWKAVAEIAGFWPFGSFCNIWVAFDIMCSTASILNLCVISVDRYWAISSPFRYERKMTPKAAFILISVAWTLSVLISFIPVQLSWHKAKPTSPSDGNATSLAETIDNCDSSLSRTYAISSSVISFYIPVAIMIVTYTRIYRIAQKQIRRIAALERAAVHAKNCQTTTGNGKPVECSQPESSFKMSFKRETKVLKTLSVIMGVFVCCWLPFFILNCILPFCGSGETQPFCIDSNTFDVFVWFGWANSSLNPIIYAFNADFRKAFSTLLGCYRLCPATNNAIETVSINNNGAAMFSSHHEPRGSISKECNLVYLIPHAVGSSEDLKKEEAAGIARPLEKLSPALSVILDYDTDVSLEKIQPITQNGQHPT
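Agonism was scored from calcium flux recorded over 180 s (1 read/s) after pintool compound addition, following a 10-cycle baseline. Cells were inducible force-coupled HEK293 TREx D1, plated overnight at 30 C and loaded with no-wash calcium dye.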
DRD3 agonist – D3 dopamine receptor (human) agonism. P35462. D3R DiscoveRx beta-arrestin cells, luminescence, 90 min. max activation, %. actives 0.58% (n = 410,000). AID 652048; in the data active = max activation above about 30%
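Cells at 1500/well, incubated overnight, then treated with pinned compounds (dopamine as control) for 90 min at 37 degrees C. DiscoveRx reagent added for 30 - 60 minutes at room temperature; luminescence read.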
D1 antag – human D1 dopamine receptor antagonism; HEK293 TREx D1 cells, calcium flux, dopamine EC80; hits give low values; activity change, negative = inhibition, % at 10 µM; actives 3.2% (n = 360,000); in the data active = activity change below about -30%
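Using tetracycline-induced force-coupled D1 Hek293 cells and a calcium dye, signals were followed for 180 s after compound, then for 180 s after EC80 dopamine, to detect inhibitors.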
D1 potentiator – human D1 dopamine receptor positive modulation; P21728; HEK293 TREx D1 cells, calcium flux, dopamine EC20 potentiation; potentiation, % at 10 µM; actives 0.036% (n = 360,000); in the data active = potentiation above about 30%
D3 antag – D3 dopamine receptor (human) antagonism. D3R cells, DiscoveRx beta-arrestin luminescence, antagonist mode; hits give low values. max response, negative = inhibition, %. actives 2.5% (n = 360,000). AID 652054; in the data active = max response below about -50%; inconclusive = no clear call, values can overlap the other calls
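Cells expressing the human receptor were seeded at 1500 cells/well, incubated overnight at 37 degrees C in 5% CO2, then exposed to library compounds with dopamine controls for 90 minutes at 37 degrees C before luminescent detection.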
Of the large screens only hits and unclear results are named; the others gave an inactive call; ! = not active in a repeat. In the library only some 6.1% were active in any assay of this set; here they are far more common.

CCOC(=O)Cn1cnc2c(cnn2-c2ccc(Cl)cc2)c1=O	D1 antag -49, D3 antag inconclusive
O=C(C[n+]1ccc(C(=O)NCc2ccccc2)cc1)c1ccc(Cl)cc1	none
N#CNC(=Nc1cccc(F)c1)SCc1cccc(F)c1	D1 antag -31.6
COc1ccc(CCN(C)C2CCCN(S(=O)(=O)N(C)C)C2)cc1OC (stereo unspecified)	none (no result: D1 agonist, D1 antag, D1 potentiator)
CCN(CCCNC(=O)CN1N=C(c2ccc(C)cc2)CCC1=O)c1ccccc1	none (no result: D3 antag)
Cc1ccc(Nc2c([N+](=O)[O-])c(=O)oc3ccccc23)cc1	none
Cc1cc(C)n(C(=O)/C(C#N)=N/Nc2cc(Cl)cc(Cl)c2)n1	D1 antag -34
Cc1cc(C(=O)CCl)c(C)n1CCc1ccc(Cl)cc1	D3 antag -68.8 (no result: D1 antag)
CCc1nnc(NC(=O)c2cccc(S(=O)(=O)N(C)c3ccccc3)c2)s1	none
O=c1oc2cc(Oc3ccc(C(F)(F)F)cc3[N+](=O)[O-])ccc2c2c1CCC2	none
CC(=NNC(=S)N1CCCCCC1)c1cccc2cccnc12	D3 antag -71 (no result: D1 agonist, D1 antag, D1 potentiator)
CCOc1ccc2nc(NC(=O)CS(=O)(=O)c3ccccc3)sc2c1	DRD3 agonist 32
CC(=O)c1c(C)n([O-])c2cc(C)ccc2[n+]1=O	D3 antag -51
COc1ccc(-c2csc(NC(=O)CSCc3c(C)noc3C)n2)cc1OC	none
O=C(Nc1nc2ccccc2n1CCN1CCCCC1)c1ccc(Cl)cc1	none (no result: DRD3 agonist, D3 antag)
O=c1oc(-c2ccccc2F)nc2c1cnn2-c1ccccc1	D3 antag -64.5
CC[C@@]12C(=O)N(c3ccc(C)cc3)C(=O)N1[C@H](c1cccc(C)c1)[C@@H]1C(=O)N(Cc3ccccc3)C(=O)[C@@H]12	DRD3 agonist 30
CC(C)(CO)NCc1ccccc1OCC(=O)Nc1ccccc1	none
CCCCNC(=O)N1CCc2ccccc2C1	none
Cc1nc(N2CCCC2)ncc1C(=O)NCc1ccc(F)cc1	none (no result: D3 antag)
CCC(=O)Nc1cc(C(=O)NCC2CCCN2CC)c(OC)cc1N(C)C (stereo unspecified)	D3 antag -91.3
CCc1nnc(NS(=O)(=O)c2ccc(NC(=S)NC(=O)c3ccc(OC)cc3)cc2)s1	D1 antag -32
CCOc1ccccc1NC(=O)c1nnn(-c2ccc3c(c2)OCCO3)c1N	none
COc1ccc(CCn2c(C)cc(C(=O)CSc3nc(N)cc(=O)[nH]3)c2C)cc1	DRD3 agonist 34.9
N#C/C(=C(\O)c1cc(Cl)sc1Cl)c1nc2ccccc2[nH]1	D1 agonist 35.1
O=C1CCCC2=C1C(c1ccc(O)c(O)c1)Nc1ccc3ccccc3c12 (stereo unspecified)	none (no result: D1 agonist, D1 antag, D1 potentiator)
CCN1c2ccccc2-c2nc3ccccc3n2C1c1ccco1 (stereo unspecified)	D3 antag -50
CCOC(=O)N1CCN(c2nc(-c3ccco3)cc(C(F)(F)F)n2)CC1	none
CCOC(=O)N1CCN(CCC(=O)c2ccc(Cl)cc2)CC1	none
Cc1ccc(OCc2cc(C(=O)N3CCC(Oc4cccnc4)CC3)no2)cc1C	none
CC(C)NCCCCOc1ccc(Br)cc1Cl	D1 agonist 49.8, D3 antag -70.8
COc1ccc(C2/C(=C(/O)c3ccc4c(c3)CC(C)O4)C(=O)C(=O)N2Cc2cccnc2)cc1 (stereo unspecified)	D1 antag -42
CCOC(=O)C1CCN(C(=O)Cn2ncc3c4ccccc4n(Cc4ccc(F)cc4)c3c2=O)CC1	none (no result: D3 antag)
O=C(NCCCN1CCN(c2ccc(F)cc2)CC1)Nc1ccccc1Cl	D1 agonist 43.5, D1 antag -67.2 (no result: D3 antag)
CCC(=O)N1CCc2cc(Br)cc(S(=O)(=O)CCC(=O)N3CCN(c4ccccc4F)CC3)c21	none (no result: D3 antag)
O=c1c2cc(N3CCOCC3)ccc2[nH]c(=S)n1CCCN1CCCCC1	none
COc1cccc(C(=O)COc2cccc(NC(=O)c3cccc([N+](=O)[O-])c3)c2)c1	D3 antag -51
CC12CCC(C(=O)Nc3nccs3)(OC1=O)C2(C)C (stereo unspecified)	D1 antag -31.1
COc1cccc(NC(=O)CN2C=NS(=O)(=O)c3ccccc32)c1	none (no result: D3 antag)
NS(=O)(=O)c1ccc(Oc2ccc(S(N)(=O)=O)cc2)cc1	none
Cc1ccc(CNC(=O)CN2CCCC(C)C2)cc1 (stereo unspecified)	D3 antag -71
O=C1C(Cc2ccccc2)Nc2ncnc(N3CCCCC3)c2N1Cc1ccc(Br)cc1 (stereo unspecified)	D3 antag -99 (no result: D1 agonist, D1 antag, D1 potentiator)
CN1CCC(OC(=O)c2ccccc2)CC1	none
COc1ccc(CCn2c(C3CCCCC3)nc3c(c(=O)c4ccccc4n3C)c2=O)cc1	D1 agonist 126.5, D1 antag -39.3
O=C1OC2(c3ccc(O)cc3Oc3cc(O)ccc32)c2ccccc21	DRD3 agonist 30 (no result: D1 agonist, D1 antag, D1 potentiator, D3 antag)
COc1ccc(C2=CC(c3ccc(F)cc3)n3nnnc3N2)cc1 (stereo unspecified)	none
O=C(/C=C/c1cccs1)NC(=S)NNC(=O)Cc1cccs1	D3 antag -80.1
O=C(c1cc(COc2ccc(F)cc2Cl)on1)N1CCN(C2CCCCC2)C(=O)C1	none
CCC(=O)O[C@@H]1CC(=O)O[C@H](C)C/C=C/C=C/[C@H](O)[C@H](C)C[C@H](CC=O)[C@H](O[C@@H]2O[C@H](C)[C@@H](O[C@H]3C[C@@](C)(O)[C@@H](OC(=O)CC)[C@H](C)O3)[C@H](N(C)C)[C@H]2O)[C@H]1OC	none (no result: D1 agonist, D1 antag, D1 potentiator, D3 antag)
CCc1ccccc1NC(=O)C(C)n1nc(-c2ccc(C)c(C)c2)ccc1=O (stereo unspecified)	none (no result: D3 antag)
COc1cc(NC(=O)C2C3C=CC(C3)C2C(=O)O)c(OC)cc1Cl (stereo unspecified)	D3 antag -86
CCC1Sc2ccccc2N(CC(=O)NCc2ccc(C)cc2)C1=O (stereo unspecified)	none (no result: D3 antag)
CC1CCN(c2ccc3c(c2)S(=O)(=O)c2cccc(C(=O)NC4CC4)c2C3=O)CC1	DRD3 agonist 52 (no result: D1 agonist, D1 antag, D1 potentiator)
COc1ccc(C)cc1NC(=O)C(NS(=O)(=O)c1cccc2nsnc12)c1ccccc1 (stereo unspecified)	none (no result: D3 antag)
COc1ccc(CCNC(=O)c2cc(-c3cccs3)on2)cc1OC	DRD3 agonist 36
CC(C)CCOc1ncnc2c1sc1nc3c(cc12)CSC(C)(C)C3	none
CCCCN(C)S(=O)(=O)c1ccc(C(=O)Nc2sc3c(c2C(=O)OCC)CCN(C(C)C)C3)cc1	none (no result: D3 antag)
N#CC(C#N)=C(Nc1ccc(F)cc1)SCc1cccc(Br)c1	D1 antag -42
COc1cccc(N(CC(=O)NC2CCCCC2)C(=O)c2snc(C(N)=O)c2N)c1	D1 antag -35.1
CCC1C(=O)C(C)(C)C(=O)OC1c1ccc([N+](=O)[O-])cc1 (stereo unspecified)	none
